# Assay results taken from PubChem BioAssay (Tox21).
# Inconclusive results are not listed. Unmarked numbers belong to inactive results. Calls of active or inactive are those of the source. Calls follow the shape of the dose curve; as a rule, active = well fitted cell-killing curve with a large enough effect in the repeat runs; inconclusive = weak or mixed curves; inactive = no such curve, though single readings can be large or run the other way.
# Assay: qHTS assay to identify small molecule agonists of the peroxisome proliferator-activated receptor delta (PPARd) signaling pathway - cell viability counter screen (AID 743211); also: nearly all actives have a fitted effect of over 55% in size
# Conditions: PPARd-bla HEK293H viability, CellTiter-Glo luminescence, 17 h; series mostly up to 62.6 µM
# Excerpt: U.S. Tox21 Program National Center for Advancing Translational Sciences [NCATS] NIH Chemical Genomics Center [NCGC] U.S. Environmental Protection Agency [EPA] National Institutes of Environmental Health Sciences [NIEHS] National Toxicology Program [NTP] U.S. Food and Drug Administration [FDA] Tox21 Assay Overview: The peroxisome proliferator-activated receptors (PPARs) are lipid-activated transcription factors of the nuclear receptor superfamily with three distinct subtypes namely PPAR alpha, PPAR delta (PPARd) and PPAR gamma. All these subtypes heterodimerizes with Retinoid X receptor (RXR) and have different physiological functions. […] To identify the compounds that activate PPAR-delta signaling, GeneBLAzer PPAR delta UAS-bla HEK293H cell line (Invitrogen, Carlsbad, CA, USA) containing a beta-lactamase reporter gene under the control of an Upstream Activator Sequence (UAS) was used to screen the Tox21 compound library. The cytotoxicity of the Tox21 compound library against the PPARd-bla cell line was tested in parallel by measuring the cell viability using CellTiter-Glo assay (Promega, Madison, WI) in the same wells.
# Tox21 Assay Protocol Summary: PPARd-bla cells were dispensed at 3000 cells/6uL/well in 1536-well black wall/clear bottom plates using a Multidrop Combi (Thermo Fisher Scientific, Waltham, MA) dispenser. After the assay plates were incubated at 37 C and 5% CO2 for 5 h, 23 nL of compounds dissolved in DMSO, positive controls or DMSO only was transferred to the assay plate by a Pintool station (Kalypsys, San Diego, CA). The assay plates were incubated at 37C for 17 h. After 1 uL of LiveBLAzerTM B/G FRET substrate was added using a Bioraptr Flying Reagent Dispenser (FRD) workstation (Beckman Coulter, Indianapolis, IN, USA), the plates were incubated at room temperature for 2 h, and fluorescence intensity was measured by an Envision plate reader (PerkinElmer, Shelton, CT). For cell viability readout that measures cytotoxicity, 3 ul/well of CellTiter-Glo reagent was added into the assay plates using a Bioraptr FRD. After 30 min incubation at room temperature, the luminescence intensity in the plates was measured using a ViewLux plate reader (PerkinElmer).
# % is scaled to controls: 0 for no effect and ±100 for the full control effect.
Compound,outcome,"activity change, negative = cytotoxicity"
C=CCN1CCc2nc(N)sc2CC1,inactive,
Cc1ccc2cccnc2c1,inactive,
CCOC(=O)[C@H](CCc1ccccc1)N[C@H]1CS[C@H](c2cccs2)CN(CC(=O)O)C1=O,inactive,
C/C=C(\C)C(=O)OC/C=C(\C)CCC=C(C)C,inactive,
N#Cc1cc(NC(=O)C(=O)O)c(Cl)c(NC(=O)C(=O)O)c1,inactive,
CN(C)CCc1c[nH]c2ccc(C[C@H]3COC(=O)N3)cc12,inactive,
CCCCN(CCCC)CCCCCCN(CCCC)CCCC,inactive,
C=C(C)C(=O)OCCOC1CC2CC1C1C=CCC21 (stereo not given),inactive,
COc1cnc(NS(=O)(=O)c2ccc(N)cc2)nc1,inactive,
CCOC(=O)c1ccc(N(C)C)cc1,inactive,
CCO/C=C1\N=C(c2ccccc2)OC1=O,inactive,
CC1(C)C(=O)C(C)(C)C1=O,inactive,
O=c1[nH]c(=O)c2cn[nH]c2[nH]1,inactive,
Cc1nc2ccc(Cl)cc2[nH]1,inactive,
CCCCCCCCCCCCCCCC/C=C/C1CC(=O)OC1=O (stereo not given),inactive,
CC(CC(=O)Cl)CC(C)(C)C (stereo not given),inactive,
Cc1ccc(O)c([N+](=O)[O-])c1,inactive,
c1coc(Cn2cccc2)c1,inactive,
CCN(CC)CC,inactive,
COCc1nnc(-c2ccc[n+]([O-])c2)n1-c1c(Cl)c(Cl)cc2[nH]c(=O)c(=O)[nH]c12,inactive,

Compound,outcome,"activity change, negative = cytotoxicity"
CCCCCCC(O)CO (stereo not given),inactive,
COc1ccccc1N1CCN(CC(O)COc2cc(OC)c(OC)c(OC)c2)CC1 (stereo not given),inactive,
CC/C=C/CCCCCCCCCCOC(C)=O,inactive,
CC(C)=CCC/C(C)=C\C#N,inactive,
Cc1cc(N)no1,inactive,
Clc1ccc2c(c1)Nc1ccccc1S2,inactive,
Cc1cc(C)c(N)c(Cl)c1,inactive,
CC(C)(C)c1ccc(N)cc1,inactive,
C[C@@H]1NC(=O)[C@@H](N)CNC(=O)[C@H](C2CCNC(N)=N2)NC(=O)/C(=C/NC(N)=O)NC(=O)[C@H](CNC(=O)C[C@@H](N)CCCN)NC1=O (stereo not given in full),,14.7% [at 0.55 µM]
O=C(O)Cc1ccccc1Oc1ccc(Cl)cc1Cl,inactive,
CC(C)OCCO,inactive,
C=CC(=O)OCC[N+](C)(C)C,inactive,
NS(=O)(=O)c1cc2c(cc1C(F)(F)F)NCNS2(=O)=O,inactive,
CCOC(=O)CN1CCCC1=O,inactive,
CCCCCC(CC)OC(=O)CCCOc1ccc(Cl)cc1Cl (stereo not given),inactive,
CCOC(=O)CC,inactive,
CNC(C)=O,inactive,
CC(=O)OC/C=C(/C)CCC=C(C)C,inactive,
CCCCCCCCCCCC(C)=O,inactive,
O=C(CCBr)N1CCN(C(=O)CCBr)CC1,inactive,
